Experimental data reported in the supplement of paper PMC10849652.
Targets with a hit are over-represented here; the source holds about 8,800 in all. About 0.5% of all pairs of compound and target were hits. Unmarked numbers belong to inactive results.

What was measured:
Assay in all cases: log2 fold change, soluble protein after heating vs DMSO (PISA); higher = thermal stabilisation; K562 lysate, 10 uM; active = over 0.2 and 3.5 SD of the protein, either way, in both replicates (recomputed)
[1] = compound: C#Cc1cccc(Nc2ncnc3cc(OCCOC)c(OCCOC)cc23)c1 [erlotinib]
Summary of the method: (§1)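 K562 pellets were dounce-homogenised in PBS pH 7.4 containing 1 mM MgCl2, and the crude extract, at 1 mg/mL protein, was exposed to 10 μM compound for 30 min. Aliquots were heated for 3 min across 48°C-58°C, pooled, brought to 0.5% NP-40 at 4°C and spun at 21,000xg for 90 min, with the supernatant taken as soluble protein. TMTpro 16plex LC-MS/MS with equalised channel sums quantified that protein. Values are log-two fold changes in thermal stability relative to solvent controls, taken from duplicates.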

[2] = compound: C/C(=N\NC(=O)C1=CC(=CC=C1)S(=O)(=O)N2CCOCC2)/C3=C(C=CC(=C3)Cl)O
Summary of the method: as §1

[3] = compound: C1=CC(=CC=C1C2=NC3=C(N2)C=C(C=C3)C(=O)N)OC4=CC=C(C=C4)Cl
Summary of the method: as §1

[4] = compound: C1=CC2=C(C=CC(=C2)/C=C\3/C(=O)NC(=NCC4=CC=CS4)S3)N=C1
Summary of the method: as §1

[5] = compound: C1=CC2=NC=CN=C2C=C1/C=C/3\C(=O)NC(=O)S3
Summary of the method: as §1

[6] = compound: C1=CC=C(C=C1)C2=NC(=C(N2)C3=CC=NC=C3)C4=CC(=C(C=C4)Cl)O
Summary of the method: as §1

[7] = compound: C1=CC=C2C(=C1)C3=NNC4=CC=CC(=C43)C2=O
Summary of the method: as §1

[8] = compound: C1CCN(C1)C(=O)NC2=CC=CC(=C2)NC3=NC=C(C(=N3)NCCC4=CN=CN4)Br
Summary of the method: as §1

[9] = compound: C1CN(CCC1(CC2=CC=C(C=C2)Cl)N)C3=NC=NC4=C3C=CN4
Summary of the method: as §1

[10] = compound: C1COCCN1CCN2C3=CC=CC=C3N=C2NC(=O)C4=CC(=CC=C4)[N+](=O)[O-] [IRAK-1-4 Inhibitor I]
Summary of the method: as §1

Chain of UniProt Q01664 (Q01664 whole entry, looked up): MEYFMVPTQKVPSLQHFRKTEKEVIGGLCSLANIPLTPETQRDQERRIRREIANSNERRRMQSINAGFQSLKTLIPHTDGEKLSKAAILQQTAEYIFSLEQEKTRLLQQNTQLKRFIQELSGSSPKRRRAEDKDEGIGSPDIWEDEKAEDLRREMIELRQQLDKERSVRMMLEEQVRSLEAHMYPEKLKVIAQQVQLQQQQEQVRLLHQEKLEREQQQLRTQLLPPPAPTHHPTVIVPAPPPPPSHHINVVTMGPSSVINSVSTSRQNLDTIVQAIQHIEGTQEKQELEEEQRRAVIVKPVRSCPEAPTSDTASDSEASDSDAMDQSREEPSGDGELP
Chain of UniProt P61960 (P61960 whole entry, looked up): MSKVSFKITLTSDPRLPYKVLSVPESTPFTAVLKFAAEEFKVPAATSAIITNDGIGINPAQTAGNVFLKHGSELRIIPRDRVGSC
Chain of UniProt P28289 (P28289 whole entry, looked up): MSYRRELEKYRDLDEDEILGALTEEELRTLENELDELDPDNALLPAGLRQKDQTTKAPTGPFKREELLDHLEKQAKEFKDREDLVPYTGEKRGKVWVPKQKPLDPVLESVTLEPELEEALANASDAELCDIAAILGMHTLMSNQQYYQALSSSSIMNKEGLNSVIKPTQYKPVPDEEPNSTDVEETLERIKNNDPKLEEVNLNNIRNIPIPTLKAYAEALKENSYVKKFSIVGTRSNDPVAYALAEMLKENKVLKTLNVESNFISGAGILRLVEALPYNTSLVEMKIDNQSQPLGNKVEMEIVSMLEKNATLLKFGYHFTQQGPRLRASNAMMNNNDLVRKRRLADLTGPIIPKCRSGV
Chain of UniProt Q9UKE5 (Q9UKE5 whole entry, looked up): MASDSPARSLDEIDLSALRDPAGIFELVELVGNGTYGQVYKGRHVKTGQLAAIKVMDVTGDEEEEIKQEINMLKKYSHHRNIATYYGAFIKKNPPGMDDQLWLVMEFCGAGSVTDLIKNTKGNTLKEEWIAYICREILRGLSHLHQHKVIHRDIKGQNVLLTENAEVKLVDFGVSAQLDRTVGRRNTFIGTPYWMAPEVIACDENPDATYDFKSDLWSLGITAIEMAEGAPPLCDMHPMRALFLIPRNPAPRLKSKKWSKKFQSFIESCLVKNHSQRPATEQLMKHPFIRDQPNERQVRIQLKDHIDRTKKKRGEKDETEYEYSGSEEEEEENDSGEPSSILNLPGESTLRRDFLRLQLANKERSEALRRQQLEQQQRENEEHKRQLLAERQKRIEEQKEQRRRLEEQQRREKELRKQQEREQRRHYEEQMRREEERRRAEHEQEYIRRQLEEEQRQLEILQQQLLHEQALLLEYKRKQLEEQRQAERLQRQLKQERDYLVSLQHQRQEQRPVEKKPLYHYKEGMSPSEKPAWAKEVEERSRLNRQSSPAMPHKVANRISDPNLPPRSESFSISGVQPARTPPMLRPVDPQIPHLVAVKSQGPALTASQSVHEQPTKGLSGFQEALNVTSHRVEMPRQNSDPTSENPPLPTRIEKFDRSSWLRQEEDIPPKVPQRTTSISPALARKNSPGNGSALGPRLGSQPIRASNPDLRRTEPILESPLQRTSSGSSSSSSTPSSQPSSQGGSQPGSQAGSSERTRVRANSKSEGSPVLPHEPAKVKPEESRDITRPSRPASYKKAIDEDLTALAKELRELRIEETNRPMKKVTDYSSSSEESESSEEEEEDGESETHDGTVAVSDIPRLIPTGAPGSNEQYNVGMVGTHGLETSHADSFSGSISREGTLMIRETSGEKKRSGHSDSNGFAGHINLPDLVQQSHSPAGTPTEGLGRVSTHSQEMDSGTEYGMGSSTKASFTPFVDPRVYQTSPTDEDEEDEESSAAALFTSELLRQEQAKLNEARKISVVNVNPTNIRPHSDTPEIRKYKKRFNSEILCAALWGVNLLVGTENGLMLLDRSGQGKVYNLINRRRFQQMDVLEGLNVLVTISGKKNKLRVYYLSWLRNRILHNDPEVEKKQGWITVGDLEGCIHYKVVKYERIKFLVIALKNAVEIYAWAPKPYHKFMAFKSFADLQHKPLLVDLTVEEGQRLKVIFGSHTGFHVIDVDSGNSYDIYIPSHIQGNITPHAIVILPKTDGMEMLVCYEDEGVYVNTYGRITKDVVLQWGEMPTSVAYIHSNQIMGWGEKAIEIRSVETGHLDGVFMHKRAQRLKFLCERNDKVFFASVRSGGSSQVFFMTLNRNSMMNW
Chain of UniProt Q9H497 (Q9H497 whole entry, looked up): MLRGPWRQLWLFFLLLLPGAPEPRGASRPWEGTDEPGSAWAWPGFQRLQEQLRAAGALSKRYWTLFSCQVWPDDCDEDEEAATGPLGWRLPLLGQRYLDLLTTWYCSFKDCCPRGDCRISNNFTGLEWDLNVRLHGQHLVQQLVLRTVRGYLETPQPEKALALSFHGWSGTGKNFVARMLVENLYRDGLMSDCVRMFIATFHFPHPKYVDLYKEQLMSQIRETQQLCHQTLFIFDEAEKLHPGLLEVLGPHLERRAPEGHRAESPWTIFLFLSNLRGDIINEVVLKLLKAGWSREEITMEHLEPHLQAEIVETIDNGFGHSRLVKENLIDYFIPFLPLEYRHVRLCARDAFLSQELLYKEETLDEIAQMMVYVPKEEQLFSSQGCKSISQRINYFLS
Chain of UniProt Q96LJ8 (Q96LJ8 whole entry, looked up): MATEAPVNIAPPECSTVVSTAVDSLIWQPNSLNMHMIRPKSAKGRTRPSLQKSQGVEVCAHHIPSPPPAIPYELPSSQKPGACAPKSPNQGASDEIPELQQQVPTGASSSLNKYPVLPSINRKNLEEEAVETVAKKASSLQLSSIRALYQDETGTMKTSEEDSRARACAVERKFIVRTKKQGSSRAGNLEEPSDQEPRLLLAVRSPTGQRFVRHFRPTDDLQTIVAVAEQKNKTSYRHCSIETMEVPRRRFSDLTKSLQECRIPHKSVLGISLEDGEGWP
Chain of UniProt Q9UKI8 (Q9UKI8 whole entry, looked up): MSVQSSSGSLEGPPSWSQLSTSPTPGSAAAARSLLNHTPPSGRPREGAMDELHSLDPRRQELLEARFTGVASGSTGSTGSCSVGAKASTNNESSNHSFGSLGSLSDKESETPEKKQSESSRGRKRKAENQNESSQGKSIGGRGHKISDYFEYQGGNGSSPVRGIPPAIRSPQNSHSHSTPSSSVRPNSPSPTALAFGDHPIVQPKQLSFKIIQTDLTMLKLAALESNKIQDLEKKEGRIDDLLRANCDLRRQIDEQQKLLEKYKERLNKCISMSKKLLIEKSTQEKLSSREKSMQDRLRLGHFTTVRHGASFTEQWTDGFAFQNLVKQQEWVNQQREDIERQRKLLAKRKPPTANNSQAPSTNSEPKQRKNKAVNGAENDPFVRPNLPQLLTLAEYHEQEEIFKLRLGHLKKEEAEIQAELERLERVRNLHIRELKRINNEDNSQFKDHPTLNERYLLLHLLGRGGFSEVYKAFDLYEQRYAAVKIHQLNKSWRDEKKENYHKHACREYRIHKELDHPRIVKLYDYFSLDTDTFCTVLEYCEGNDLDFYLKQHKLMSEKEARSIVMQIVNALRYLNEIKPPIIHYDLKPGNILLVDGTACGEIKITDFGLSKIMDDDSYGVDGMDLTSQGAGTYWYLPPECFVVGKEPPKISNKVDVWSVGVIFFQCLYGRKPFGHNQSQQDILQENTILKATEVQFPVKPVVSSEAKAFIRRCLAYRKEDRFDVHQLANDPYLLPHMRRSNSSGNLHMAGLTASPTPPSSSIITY
Chain of UniProt Q5R3I4 (Q5R3I4 whole entry, looked up): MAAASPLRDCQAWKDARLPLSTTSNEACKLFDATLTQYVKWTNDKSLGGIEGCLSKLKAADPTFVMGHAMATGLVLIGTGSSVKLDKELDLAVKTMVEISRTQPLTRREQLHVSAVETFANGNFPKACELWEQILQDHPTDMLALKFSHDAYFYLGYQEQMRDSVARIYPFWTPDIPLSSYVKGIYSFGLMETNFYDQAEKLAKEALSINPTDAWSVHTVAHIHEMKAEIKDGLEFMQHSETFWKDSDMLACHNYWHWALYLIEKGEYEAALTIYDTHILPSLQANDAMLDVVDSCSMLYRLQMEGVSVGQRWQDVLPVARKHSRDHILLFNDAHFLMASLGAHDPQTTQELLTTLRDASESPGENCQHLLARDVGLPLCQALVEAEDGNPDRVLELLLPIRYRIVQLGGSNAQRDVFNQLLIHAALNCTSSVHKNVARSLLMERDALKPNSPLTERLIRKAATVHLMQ
Chain of UniProt O75865 (O75865 whole entry, looked up): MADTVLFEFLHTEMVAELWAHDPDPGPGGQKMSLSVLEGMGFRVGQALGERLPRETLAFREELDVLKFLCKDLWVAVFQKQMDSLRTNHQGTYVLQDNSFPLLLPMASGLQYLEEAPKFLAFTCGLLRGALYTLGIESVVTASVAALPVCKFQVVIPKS
Chain of UniProt P43897 (P43897 whole entry, looked up): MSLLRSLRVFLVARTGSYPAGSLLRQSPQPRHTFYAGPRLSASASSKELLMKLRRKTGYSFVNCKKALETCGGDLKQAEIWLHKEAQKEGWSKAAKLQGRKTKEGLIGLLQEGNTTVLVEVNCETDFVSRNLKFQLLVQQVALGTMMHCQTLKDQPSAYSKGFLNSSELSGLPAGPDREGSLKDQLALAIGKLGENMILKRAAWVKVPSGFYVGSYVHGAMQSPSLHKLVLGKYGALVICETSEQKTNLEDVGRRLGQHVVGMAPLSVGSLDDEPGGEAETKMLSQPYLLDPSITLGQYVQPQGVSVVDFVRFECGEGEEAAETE
Chain of UniProt P67936 (P67936 whole entry, looked up): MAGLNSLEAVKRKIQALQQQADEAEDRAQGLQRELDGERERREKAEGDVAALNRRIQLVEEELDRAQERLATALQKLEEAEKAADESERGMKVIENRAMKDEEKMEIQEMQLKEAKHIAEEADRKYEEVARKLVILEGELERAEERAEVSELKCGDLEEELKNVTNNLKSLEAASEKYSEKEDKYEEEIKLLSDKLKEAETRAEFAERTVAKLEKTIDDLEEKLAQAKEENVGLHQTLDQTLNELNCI
Chain of UniProt P51668 (P51668 whole entry, looked up): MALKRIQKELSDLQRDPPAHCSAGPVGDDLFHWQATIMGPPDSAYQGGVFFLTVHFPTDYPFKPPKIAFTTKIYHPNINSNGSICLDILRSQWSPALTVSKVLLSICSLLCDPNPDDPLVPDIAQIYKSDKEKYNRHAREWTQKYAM

Row | Target | log2 fold change [1] | log2 fold change [2] | log2 fold change [3] | log2 fold change [4] | log2 fold change [5] | log2 fold change [6] | log2 fold change [7] | log2 fold change [8] | log2 fold change [9] | log2 fold change [10]
1 | TRAPPC10 (UniProt P48553) | 0.066 | 0.031 | 0.027 | 0.045 | 0.018 | 0.004 | -0.058 | 0.057 | 0.005 | 0.013
2 | TK1 (UniProt P04183) | 0.003 | -0.112 | 0.036 | -0.001 | 0.028 | -0.003 | 0.021 | 0.013 | 0.017 | 0.008
3 | TPM3 isoform 2 (UniProt P06753) | -0.075 | -0.007 | -0.065 | -0.008 | 0.003 | 0.004 | 0.038 | 0.039 | -0.074 | -0.042
4 | TRIP13 (UniProt Q15645) | 0.034 | -0.117 | 0.007 | 0.04 | -0.034 | 0.009 | -0.038 | 0 | -0.002 | 0.005
5 | TP53RK (UniProt Q96S44) | -0.005 | 0.025 | 0.038 | -0.24 (active) | -0.37 (active) | -0.03 | 0.042 | 0.014 | -0.022 | -0.008
6 | UBL5 (UniProt Q9BZL1) | 0 | 0.002 | -0.02 | 0.011 | -0.079 | 0 | 0.049 | 0.029 | 0.004 | -0.062
7 | TFAP4 (UniProt Q01664) | -0.063 | -0.042 | 0.017 | -0.025 | 0.018 | -0.09 | 0.055 | 0.135 | -0.016 | -0.061
8 | TDRKH (UniProt Q9Y2W6) | -0.067 | 0.023 | -0.017 | -0.018 | -0.065 | 0.02 | -0.086 | -0.011 | -0.022 | 0.047
9 | TCP11L1 (UniProt Q9NUJ3) | 0.082 | 0.032 | 0.032 | 0.033 | -0.053 | 0.075 | -0.069 | -0.005 | 0.094 | 0.001
10 | TPP2 (UniProt P29144) | -0.001 | -0.098 | 0.01 | 0.001 | 0.006 | 0 | -0.02 | -0.003 | -0.005 | -0.002
11 | TUBA3C (UniProt P0DPH7) | 0.03 | -0.605 | 0.039 | -0.029 | 0.023 | -0.023 | -0.01 | -0.011 | 0.036 | 0.037
12 | TNIK isoform 4 (UniProt Q9UKE5) | -0.015 | -0.037 | -0.035 | 0.119 | 0.003 | 0.125 | 0.244 | 0.113 | -0.031 | -0.019
13 | TXNRD2 (UniProt Q9NNW7) | -0.01 | -0.085 | 0.049 | 0.008 | -0.025 | 0.009 | -0.031 | 0.017 | 0.044 | -0.007
14 | UBXN10 (UniProt Q96LJ8) | 0.064 | 0.026 | 0.057 | -0.089 | -0.072 | 0.027 | 0.018 | -0.012 | 0.041 | 0.03
15 | TPM4 (UniProt P67936) | 0.028 | 0.048 | 0.005 | 0.058 | -0.012 | 0.001 | 0.009 | -0.064 | -0.012 | 0.028
16 | TBC1D8B (UniProt Q0IIM8) | -0.023 | -0.376 | 0.036 | -0.041 | 0 | 0.01 | 0.01 | 0.017 | 0.063 | 0.001
17 | TRIP12 isoform 2 (UniProt Q14669) | 0.034 | 0.013 | -0.014 | 0.004 | 0.024 | -0.027 | -0.02 | 0.019 | -0.021 | -0.032
18 | TOR3A (UniProt Q9H497) | 0 | 0.002 | 0.006 | -0.008 | -0.01 | -0.012 | -0.087 | 0.039 | 0.013 | 0.021
19 | TRA2A (UniProt Q13595) | -0.164 | -0.261 | -0.092 | -0.03 | -0.137 | 0.038 | -0.024 | 0.083 | -0.234 | -0.102
20 | TPX2 (UniProt Q9ULW0) | -0.014 | -0.008 | 0.032 | -0.022 | -0.013 | 0.019 | 0.001 | -0.005 | -0.026 | 0.006
21 | TLK1 isoform 2 (UniProt Q9UKI8) | 0 | -0.029 | -0.024 | -0.013 | -0.007 | -0.016 | 0.145 | 0.007 | 0.099 | 0.023
22 | TSFM (UniProt P43897) | -0.013 | 0.009 | -0.035 | -0.003 | -0.002 | 0.017 | -0.063 | 0.024 | 0.034 | -0.024
23 | TMEM87A (UniProt Q8NBN3) | -0.015 | -0.021 | 0.01 | 0.037 | -0.02 | -0.02 | -0.027 | 0.031 | -0.004 | -0.028
24 | TMOD1 (UniProt P28289) | 0.002 | -0.091 | 0.018 | 0.018 | -0.001 | 0.003 | 0.013 | -0.005 | -0.002 | 0.012
25 | TRADD (UniProt Q15628) | 0.053 | 0.258 (active) | 0.03 | -0.224 | 0.009 | -0.013 | 0.251 | 0.029 | 0.076 | 0.033
26 | UBE2D1 (UniProt P51668) | -0.043 | 0.008 | 0.072 | -0.007 | -0.032 | 0.008 | -0.006 | -0.042 | 0.015 | -0.038
27 | UFM1 (UniProt P61960) | 0.035 | 0.078 | -0.003 | 0.085 | 0.029 | -0.013 | 0.123 | 0.066 | 0.013 | -0.009
28 | TRAPPC6A isoform 2 (UniProt O75865) | 0.018 | 0.095 | 0.002 | 0.049 | -0.055 | -0.016 | -0.005 | 0.154 | 0.095 | 0.047
29 | TTC38 (UniProt Q5R3I4) | 0.037 | 0.015 | 0.009 | 0.039 | 0.007 | 0.035 | -0.022 | -0.003 | 0.068 | -0.004
30 | TPM1 (UniProt H7BYY1) | -0.034 | -0.004 | -0.057 | 0.026 | -0.008 | 0.091 | -0.041 | 0.012 | -0.02 | -0.071
